This is one part of a sample in which hits are shown more often than they occur.
Pf Dd2 growth = Plasmodium falciparum Dd2 growth inhibition | P. falciparum Dd2 growth, SYBR Green, 72 h | Potency, µM (top dose mostly 28.9 µM), most hits filed as inhibitors | 120,000 tested, 4.3% active | AID 1347417; active = well fitted inhibition curve with a large enough effect; also: nearly all actives have a fitted effect of over 65% in size
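Readout: SYBR Green fluorescence, 485 nm excitation, 535 nm emission, after ~16 h lysis at 37C. Before that, Dd2-infected red cells (2.5% hematocrit) grew 72 h with compound, 29 uM top final concentration.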
Hits are given with their value; . = inactive; [ ] = dose if it differs, or a comment.

SMILES	Pf Dd2 growth
CC1=C[C@@H](CO)[C@H](C(C)C)C[C@H]1Cc1nnc(-c2ccncc2)o1	.
COc1cc(OC)cc(C(=O)Nc2ccc3c(c2)n(C)c(=O)c(=O)n3C)c1	.
O=C(NCc1ccc(-c2ccc(F)cc2)o1)C1CC(=O)N(Cc2cccnc2)C1 (centres undefined)	.
CC(C)CN1C(=O)c2ccccc2C(C(=O)NC(C)C)C12CCCCC2 (centres undefined)	.
O=C(Nc1ccccc1)N1CCCC(c2nn(-c3ccccc3)c(=O)[nH]2)C1 (centres undefined)	.
Cc1cccc(OCC2(CNS(=O)(=O)c3ccc(F)cc3)C[C@@H](O)[C@@H](O)C2)n1 (some centres undefined)	.
CCNC(=O)[C@@H]1C[C@H](N)CN1C(=O)c1c(C)nc2sccn12	.
CN(C)C(=O)c1ccc2ccnn2c1	.
Cc1ccc(CNC(=O)CN2C(=O)C(c3ccccc3)=NC23CCCCCC3)cc1	.
CCC1Oc2ccc(NC(=O)c3cccc(F)c3)cc2CN(Cc2ccccc2F)C1=O (centres undefined)	.
CCCc1cc(C(=O)N[C@H](c2ccccn2)C2CC(O)C2)cs1 (some centres undefined)	.
O=C1Nc2ccccc2CC12CCN(Cc1ccsc1)CC2	11.2µM
O=C1C(O)C2(CCCCC2)N1C1CCN(Cc2ccncc2F)CC1 (centres undefined)	.
CCC(=O)NCC1c2cc(OC)c(OC)cc2CCN1C(=O)Nc1cccc(C)c1 (centres undefined)	.
CCOC(=O)C1CCCN(C(=O)c2cc3c(=O)[nH]c4ccc(C)cc4c3s2)C1 (centres undefined)	.
CCCC(=O)Nc1ccc([C@H]2OCC(=O)N(CC(C)C)[C@@H]2CO)cc1	.
Cc1nc2ncnn2c(C)c1CCC(=O)N1CCN(c2ccc(F)cc2)CC1	.
O=C(Cn1c(=O)n(CC2CCC(C(=O)NCCc3ccccc3)CC2)c(=O)c2ccccc21)Nc1cccc(F)c1 (centres undefined)	.
Cc1cccc(Cn2c(=O)n(CC3CCC(C(=O)NC(C)C)CC3)c(=O)c3sccc32)c1 (centres undefined)	.
CC(C)NC(=O)NCc1nnc2n1C(C(=O)NCc1ccc(F)cc1)CC2 (centres undefined)	.
CCOCc1cc(CN2CCN(c3ccccc3OC)CC2)c(O)c2ncccc12	2µM
COc1ccccc1CC(=O)N1CCC2(CC1)NC(=O)N(Cc1ccccc1)C2=O	.
CC(C)NC(=O)c1cc2c(Cl)nc3ccccc3c2s1	.
Cc1cccc(C(=O)N2CCc3cc(CNC(=O)c4ccnn4C)ccc32)c1	.
O=C1CC2CCN(CC3CCNC3)CC2CCN1 (centres undefined)	.
SMILES	Pf Dd2 growth
CCc1ccc(NC(=O)COc2cccc(-c3nnc4n3CCCC4)c2)cc1	5µM
CC(C)c1nc2ccccc2n1CCNC(=O)CC[C@H]1NC(=O)c2ccccc2NC1=O	.
CCCc1nnc(NC(=O)C2c3ccccc3C(=O)N(CCOC)C23CCCCC3)s1 (centres undefined)	10µM
CC(=O)NCCC1CCN(C(=O)Nc2ccc(C)cc2)CC1	.
CCOc1ccc(CNCCCSc2nnnn2C)cc1OC	.[0.594 µM]
COc1ccc(C(=O)N2CCCCCNC(=O)[C@@H]3CCC[C@@H]32)cc1F	.
O=C1CCN(C(=O)CCc2ccccc2)CCCC(c2nc(-c3ccccc3)no2)CCN1 (centres undefined)	.
CC(C)CCN1CCC2(CC1)C(=NC1CCCCC1)NC(=O)N2c1cccnc1	.
COc1ccccc1-c1nnc2n1C(C(=O)N1CCN(c3ncccn3)CC1)CC2 (centres undefined)	.
Cn1c(SCC(=O)Nc2nc3ccccc3s2)ncc(C(=O)Nc2ccc(Cl)cc2)c1=O	.
CCc1ccccc1NC(=O)c1sc(-n2nc(C)c(Cc3ccc4c(c3)OCO4)c2C)nc1C	4µM
O=C(c1ccc(-n2cnnn2)cc1O)N1CCCC(CCc2ccc(F)cc2)C1 (centres undefined)	13µM
Cc1cc(C)c(S(=O)(=O)c2nnn3c2nc(NCCCOC(C)C)c2ccccc23)c(C)c1	.
Cc1ccc(C)c(Cn2c(=O)n(Cc3ccc(C(=O)NC4CCN(Cc5ccccc5)CC4)cc3)c(=O)c3ccccc32)c1	.
O=C1Nc2ccccc2CC12CCN(Cc1ccccc1)CC2	3.55µM
Cc1cnc(C2CCC2)n1CC1CCN(C(=O)Cc2cccnc2)CC1	.
Cc1ccccc1[C@H]1C[C@@H](O)[C@@H](O)[C@@H]1NS(=O)(=O)c1ccc(C(F)(F)F)cc1	.
O=C1NCCCCCCN(C(=O)CC2CCCCC2)[C@H]2C[C@H](c3nc(Cc4ccccc4)no3)C[C@@H]12	.
Cc1cccc(CC(=O)N2CCC(c3n[nH]c(=O)n3Cc3ccc(F)cc3)CC2)c1	.
O=C(Nc1ccc(Oc2ccccc2F)cc1)C1CCCCN1C(=O)c1cccnc1 (centres undefined)	.
COc1ccc(CN2CCc3oc(C)c(C(=O)N4CCN(C(C)=O)CC4)c3C2)cc1	.
CN1C(=O)C2(CCN(C(=O)CCC3CCCCC3)CC2)c2ccccc21	5µM
CCC(C)NC(=O)c1ccc2c(c1)CC(=O)N2C (centres undefined)	.
Cc1c(CNC(=O)c2ccc3nc(-c4ccc(F)cc4)cn3c2)cnn1C	.
COCCN1C(=O)c2ccccc2C(C(=O)N2CCC(C)CC2)C12CCCC2 (centres undefined)	.
SMILES	Pf Dd2 growth
CCN1c2cc(C(=O)Nc3ccc(Cl)c(Cl)c3)ccc2C(=O)N2CCCCC21 (centres undefined)	.
O=C(Nc1ccc(F)c(Cl)c1)C1=NO[C@@H]2CN(Cc3cccnc3)C[C@H]12	.
COc1ccccc1OCCn1c(COc2cc(C)ccc2C)nc2ccccc21	6.31µM
Cn1nccc1C(=O)N1CCC(Oc2nccnc2N2CCOCC2)C1 (centres undefined)	.
Cc1cccc(NC(=O)N2CC3CN(C)CC(C2)O3)c1	.
COc1ccccc1NC(=O)Cn1c(SCC(=O)Nc2ccc(F)cc2)nc2ccccc21	.
Cc1ccccc1Cn1c(SCc2ccc(C(=O)NC3CCCCC3)cc2)nc2ccncc21	.
Cc1ccc(-c2nnc([C@H]3CCN(Cc4ccc(CO)o4)C3)o2)cc1	.
O=C(NC1CC1)c1ccccc1OCC1CCCN(Cc2cn[nH]c2-c2ccc(F)cc2)C1 (centres undefined)	.
O=C(O)C1Cn2cccc2C(=O)N1Cc1cccnc1 (centres undefined)	.
COc1ccc(F)c(CN2CCCC3(CCN(c4cc(C)nc(N)n4)C3)C2)c1 (centres undefined)	4µM
CCc1ccc(S(=O)(=O)c2cn(C)c3cc(N4CCCC4)c(F)cc3c2=O)cc1	.
O=C(c1nccc2ccccc12)N1CCC(n2cc(-c3nc(-c4ccccc4)no3)nn2)C1 (centres undefined)	.
COc1ccc(OC)c(NC(=O)C(C)n2c(=O)c(-c3ccccc3NC(C)=O)nc3ccccc32)c1 (centres undefined)	11µM
O=C(NCc1cc2n(n1)CCCNC2)C1Cc2ccccc2S(=O)(=O)N1 (centres undefined)	.
CC(=O)Nc1ccc(CN2CCC3(CN[S+](=O)([O-])c4ccccc4N3)C2)cc1 (centres undefined)	.
Cc1ccccc1Nc1sc(C(=O)c2ccccc2)c(N)c1S(C)(=O)=O	.[5.79 µM]
CCc1ccc(N2C(=O)CSC23C(=O)N(Cc2cccc(F)c2)c2ccccc23)cc1 (centres undefined)	.
CCc1nc2c(c(-c3ccc(O)cc3)n1)CCN(Cc1ccc(OC)cc1)CC2	2µM
O=C(NCc1ccncc1)C1CCC(=O)N(C2CCCCCC2)C1 (centres undefined)	.
CCN1CCN(Cc2c(O)ccc3c(=O)c(Oc4ccccc4Cl)c(C(F)(F)F)oc23)CC1	0.25µM
CCc1ccc2oc(-c3cccc(NC(=O)c4ccc(N5CCC(C)CC5)c([N+](=O)[O-])c4)c3)nc2c1	7.9µM
CC1CCC(NC(=O)c2ccc3c(c2)N(Cc2ccccc2F)C(=O)c2ccccc2S3(=O)=O)CC1 (centres undefined)	.
CCN(CC)C(=O)C1CCN(S(=O)(=O)c2ccc3c(c2)CCCN3C(C)=O)CC1	.
